Results reported in PubChem BioAssay (NCI).
About 79,000 compounds went through this panel and 15% of them were active in at least one assay; those are over-represented in the sample as a whole. Rule as the data show it: active = growth inhibition above about 70%; inactive = the rest.

Key:
[1] = NCI Yeast Anticancer Drug Screen. Data for the rad50 strain (AID 155);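 also: 0% = growth of vehicle-only cultures of the same strain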; details: S. cerevisiae rad50 strain growth inhibition; at 50.0 µM; hits give high values
Outline: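 Inhibition values express reduced yeast growth in compound-treated cultures relative to vehicle-treated controls.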

[2] = NCI Yeast Anticancer Drug Screen. Data for the mec2-1 strain (AID 157); details: S. cerevisiae mec2-1 strain, at 50.0 µM, hits give high values
Outline: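 Each compound was tested on mec2-1 yeast, a strain altered in DNA damage repair or cell cycle control. Growth inhibition is reported relative to vehicle.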

[3] = NCI Yeast Anticancer Drug Screen. Data for the sgs1 mgt1 strain (AID 161);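 also: 0% = growth of cultures given vehicle only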; details: S. cerevisiae sgs1 mgt1 strain, at 50.0 µM, hits give high values
Outline: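 Read-out: growth inhibition vs vehicle controls. Cells: mutant yeast strain deficient in DNA damage repair.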

[4] = NCI Yeast Anticancer Drug Screen. Data for the cln2 rad14 strain (AID 165);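 also: 0% = growth equal to vehicle treated cultures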; details: S. cerevisiae cln2 rad14 strain, at 50.0 µM, hits give high values
Outline: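 Test compounds were added to cln2 rad14 yeast cultures; inhibition of growth was then determined by comparison with vehicle treatment.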

[5] = NCI Yeast Anticancer Drug Screen. Data for the bub3 strain (AID 167); details: S. cerevisiae bub3 mutant strain, at 50.0 µM, hits give high values
Outline: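 Steps: expose the mutant yeast strain to compound; grow alongside vehicle-treated cultures; measure growth; express inhibition against the vehicle cultures.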

[6] = NCI Yeast Anticancer Drug Screen. Data for the mlh1 rad18 strain (AID 175); details: S. cerevisiae mlh1 rad18 strain growth inhibition; at 50.0 µM; hits give high values
Outline: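 Inhibition values reflect reduced growth of mutant yeast versus vehicle-treated controls following compound exposure; the mutations affect DNA damage repair.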

Measured: growth inhibition

Cc1cc(=O)oc2cc(OCCCOc3ccc4c(C)cc(=O)oc4c3)ccc12
inactive: [1] 19.1% | [2] 5.45% | [3] -2.1% | [4] -4.1% | [5] -5.2% | [6] 13.3%

Cc1cn(C2CC(O)C(CO)O2)c(=O)nc1NC1CC1 (stereo unspecified)
inactive: [1] -7% | [2] 3.45% | [3] -1% | [4] -13% | [5] 0.6% | [6] 3.15%

Nc1ccc(O)c(N=Nc2ccc(S(N)(=O)=O)cc2)c1
inactive: [1] 6% | [2] 0.1% | [3] 13.6% | [4] -1.1% | [5] 18.1% | [6] 10.1%

Clc1ccc(C2ON=C(c3ccccc3)N2C23CC4CC(CC(C4)C2)C3)cc1 (stereo unspecified)
inactive: [1] -23.2% | [2] -27% | [3] -24.1% | [4] -0.3% | [5] -11.9% | [6] -0.75%

CO[C@H]1C=C[C@]23c4cc5c(cc4CN(CC2O)[C@@H]3C1)OCO5 (stereo partly specified)
inactive: [1] 8.65% | [2] -11.7% | [3] 26.4% | [4] 12.6% | [5] 2.55% | [6] -20.9%

COc1cc(O)c(Cc2ccccc2O)c(O)c1C(=O)CCc1ccccc1
inactive: [1] -17.4% | [2] -34.5% | [3] -13.5% | [4] -5.65% | [5] -35.9% | [6] -7.9%

N#CSCc1c(Cl)c(Cl)c(CSC#N)c(Cl)c1Cl
inactive: [1] -13.8% | [2] -7.15% | [3] 2.15% | [4] -18.9% | [5] 5.85% | [6] -12.4%

CC(=O)C1CC2CCC1C2 (stereo unspecified)
inactive: [1] 10.4% | [2] 12.8% | [3] -8.7% | [4] -12.4% | [5] 1.25% | [6] 7.9%

O=C(COc1ccc(Cl)cc1Cl)Nc1c(Cl)cc(Cl)cc1Cl
inactive: [1] 6.7% | [2] 7.6% | [3] -6.45% | [4] 2% | [5] -4.8% | [6] 19.6%

CC1COC(C(C)C)(C(C)C)O1 (stereo unspecified)
inactive: [1] -8.6% | [2] -30.1% | [3] -4.2% | [4] -10% | [5] -2.7% | [6] 22.4%

CC(C)(C)CC(C)(C)c1ccc(OCCOc2ccc([N+](=O)[O-])cc2N)cc1
inactive: [1] 56.5% | [2] 11.1% | [3] 41.6% | [4] 4% | [5] 4.9% | [6] 26.1%

COc1ccc(-c2onc(-c3ccc([N+](=O)[O-])cc3)c2C2=NCCCN2)cc1
inactive: [1] 0.45% | [2] -6.65% | [3] -10.3% | [4] 12.7% | [5] -1.95% | [6] -20.3%

c1ccc2c(-c3cnc(-c4ccc(-c5ncc(-c6cccc7ccccc67)o5)cc4)o3)cccc2c1
inactive: [1] -14.9% | [2] -2.45% | [3] 0.5% | [4] -52.6% | [5] -1.1% | [6] -16.4%

O=C(Cn1c(=O)oc2ccc(C(=O)c3ccc(F)cc3)cc21)c1ccc([N+](=O)[O-])cc1
inactive: [1] -13.8% | [2] -36% | [3] -15.6% | [4] -24.6% | [5] -21.6% | [6] -14.8%

COc1cc(-c2oc3ccccc3c(=O)c2O)cc(OC)c1OC
inactive: [1] -29.6% | [2] -51.8% | [3] -16.3% | [4] -22.8% | [5] -42% | [6] -14.1%

O=C1OC(c2ccc3c(c2)CCCC3)=C/C1=C/c1ccc2c(c1)OCO2
inactive: [1] -13.4% | [2] 4% | [3] 14.1% | [4] -25.1% | [5] 2.9% | [6] -15.9%

COc1cc2c(cc1Oc1c(O)c(OC)cc3c1C(C)N(C)CC3)C(C)N(C)CC2 (stereo unspecified)
inactive: [1] 37.5% | [2] -8.1% | [3] 2.4% | [4] 0.8% | [5] 2.5% | [6] 14.9%

CCCNC(=O)N(CCC)S(=O)(=O)c1ccc(Cl)cc1
inactive: [1] -6.85% | [2] 8.45% | [3] 12.3% | [4] 24.6% | [5] 22.7% | [6] 25.6%

CC1CCC(O)(C(C)(C(=O)O)c2ccccc2)CC1 (stereo unspecified)
inactive: [1] -19.7% | [2] -16.8% | [3] -5.65% | [4] -35.6% | [5] -54.8% | [6] -8.45%

COc1cccc(C(F)(F)F)c1
inactive: [1] -3.1% | [2] 10.3% | [3] -10.3% | [4] -6.85% | [5] 19.4% | [6] -13%

CCOC(=O)C(Cc1cc(C)c(O)c(I)c1)NC(C)=O (stereo unspecified)
inactive: [1] -18.4% | [2] -1.1% | [3] -11.2% | [4] 4.2% | [5] 5.85% | [6] -5.85%
